Screens as filed in PubChem BioAssay.
TDP1 cell CPT – DT40-hTDP1 cell growth loss with CPT; Potency, µM (series often up to 46.2 µM), without a hit: at the highest dose activity change, negative = growth inhibition, hits mostly inhibitors; AID 686979; 12% of 420,000 active; chicken DT40 Tdp1-/-;hTDP1 cells + 20 nM CPT, ATP luminescence, 48 h; also: nearly all actives have a fitted effect of over 55% in size
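Chicken DT40 Tdp1-/- cells complemented with human TDP1, 400 cells/well, exposed to compounds plus 20 nM camptothecin for at least 48 h at 37 C; viability read as ATP content by CellTiter-Glo luminescence.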
TDP1 cell noCPT – qHTS for Inhibitors of human tyrosyl-DNA phosphodiesterase 1 (TDP1): qHTS in cells in absence of CPT; DT40 Tdp1-/- hTDP1 cells, no CPT, ATP luminescence, 48 h; Potency, µM (highest dose often 46.2 µM), inactives show at the highest dose activity change, negative = growth inhibition, most hits filed as inhibitors; 15% of 420,000 active; AID 686978, 2013; also: nearly all actives have a fitted effect of over 55% in size
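Luminescent ATP content (CellTiter-Glo) served as the growth readout. Knockout chicken DT40 cells expressing human TDP1 were exposed to compounds without camptothecin for a minimum 48 hr at 37 °C.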
PLK1 PBD inh – blocks phosphopeptide binding to human PLK1 polo-box domain. P53350. Plk1 PBD binding of FITC phosphopeptide, fluorescence polarization. Potency, µM, without a hit: max response, negative = inhibition, hits mostly inhibitors. 2.8% of 360,000 active. AID 720504; also: series mostly up to about 57 µM; nearly all actives have a fitted effect of over 65% in size
Target sequence (P53350 whole entry, looked up, the tested form may be a part): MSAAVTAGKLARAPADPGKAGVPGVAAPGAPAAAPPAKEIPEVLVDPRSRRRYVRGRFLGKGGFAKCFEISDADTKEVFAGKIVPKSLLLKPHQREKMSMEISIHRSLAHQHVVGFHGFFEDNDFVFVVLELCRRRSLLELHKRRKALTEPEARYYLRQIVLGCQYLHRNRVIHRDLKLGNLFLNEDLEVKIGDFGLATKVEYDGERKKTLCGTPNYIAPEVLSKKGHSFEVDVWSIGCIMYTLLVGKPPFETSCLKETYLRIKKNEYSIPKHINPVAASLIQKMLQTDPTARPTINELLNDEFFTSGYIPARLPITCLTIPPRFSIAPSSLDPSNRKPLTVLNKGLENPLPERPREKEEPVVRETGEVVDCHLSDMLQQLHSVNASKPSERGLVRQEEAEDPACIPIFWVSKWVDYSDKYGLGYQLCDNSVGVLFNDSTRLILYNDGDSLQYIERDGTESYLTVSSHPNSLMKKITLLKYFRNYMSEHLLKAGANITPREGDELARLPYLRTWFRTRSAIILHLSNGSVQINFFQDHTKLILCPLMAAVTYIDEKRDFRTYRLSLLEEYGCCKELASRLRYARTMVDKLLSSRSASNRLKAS
GCN5L2 inh – GCN5L2 (KAT2A) acetyltransferase inhibition; Q92830; GCN5L2 HAT assay, ThioGlo1 CoA-SH fluorescence; Potency, µM (series often up to 58.9 µM), without a hit: top-dose activity change, negative = inhibition, most hits filed as inhibitors; 0.21% of 390,000 active; AID 504327
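Enzyme at 20nM final was mixed with library compounds for 15 min at room temperature. Peptide H3(1-25) at 75uM, acetyl-CoA at 70uM and ThioGlo1 at 50uM were then added. Plates were read immediately and after 20 min (Ex340nm/Em540nm).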
VDR inhibitor – inhibitors of human vitamin D receptor; P11473; VDR-SRC2-3 peptide fluorescence polarization, 2 h; Potency, µM, for the others: max response, negative = inhibition, most hits filed as inhibitors; 0.93% of 400,000 active
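Inhibition of the VDR/SRC2-3 peptide interaction is quantified by fluorescence polarization. Compounds (23 nl, pintool) incubate with the reagents for 2 hours at ambient room temperature.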
TDP1 inh – inhibitors of human tyrosyl-DNA phosphodiesterase TDP1; Q9NUW8; recombinant TDP1, AlphaScreen DNA substrate cleavage; Potency, µM (titrated, usually from 130 µM), inactives show at the top dose activity change, negative = inhibition, hits mostly inhibitors; 0.28% of 350,000 active; also: nearly all actives have a fitted effect of over 40% in size
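E. coli-derived human Tdp1, 1 nM final. Cpd preinc 15 min RT; substrate 15 nM final, 5 min RT; AS bead mix 10 ug/ml final, 10 min RT. Signal loss = tyrosine-FITC cleavage. No-enzyme wells = max signal.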
Numbers without * were called inactive; ? = inconclusive; / = no result given; ! = repeats disagree; [ ] = another dose, or the depositor's remark. Most compounds without a hit are left out; they make up all but 18% or so of the library. Calls follow the shape of the dose curve; as a rule, active = well fitted curve in the direction sought with a large enough effect; inconclusive = small, poorly fitted or top-dose-only effect, or another doubt; inactive = no such curve, though single readings can be large; an effect the other way counts as inactive or inconclusive. % is scaled to controls: 0 for no effect and ±100 for the full control effect; potency is read from the fitted curve at half-maximal effect.

SMILES	TDP1 cell CPT	TDP1 cell noCPT	PLK1 PBD inh	GCN5L2 inh	VDR inhibitor	TDP1 inh
O=C1NC(=O)C(CCc2ccncc2)(Cc2ccc(OCc3ccccc3)cc2)C(=O)N1	9%	-6%	4%	2%	-9%	4%
Cc1ccc2c(c1)C1CN(C)CCC1N2C(=O)c1cccnc1Cl (stereo not given)	-14%	-22%	-3%	10%	-6%	1%
COc1ccc(-c2n(-c3ccccn3)c3ccccc3[n+]2-c2ccccn2)cc1	13µM*	13µM*	-1%	20%	-4%	4%
CC(=O)O[C@H]1C[C@H](O[C@H]2[C@@H](O)C[C@H](O[C@H]3[C@@H](O)C[C@H](OC4CC[C@@]5(C)[C@H](CC[C@@H]6[C@@H]5CC[C@]5(C)[C@@H](C7=CC(=O)OC7)CC[C@]65O)C4)O[C@@H]3C)O[C@@H]2C)O[C@H](C)[C@H]1O[C@@H]1O[C@H](CO)[C@@H](O)[C@H](O)[C@H]1O (stereo not given in full)	0.34µM*	0.3µM*	/	/	/	/
CCCCOc1ccc(Cn2c(=O)oc3ccccc32)cc1	?	?	-14%	-6%	-1%	3%
O=C1NC2CCCCN2C12CCN(CCCN1c3ccccc3CCc3ccc(Cl)cc31)CC2 (stereo not given)	?	24µM*	/	/	/	/
NC(Cc1ccc(Cl)cc1)c1csc(Nc2ncccn2)n1 (stereo not given)	3.7µM*	4.1µM*	2%	/	/	/
Cc1ccc(C)cc1	/	/	/	/	/	17%
CCCCC[C@H]1CCCCC[C@H](O)C[C@@H](O)[C@H](O)/C=C/C(=O)O1	?	?	2%	/	/	/
CCc1ccc(N2C(=O)NC(=O)C(CCc3ccncc3)(CCc3ccncc3)C2=O)cc1	-7%	6%	-6%	-8%	3%	5%
CC(C)C(C)(NC(=O)c1cccn(Cc2ccc3c(c2)OC(F)(F)O3)c1=O)C(N)=O (stereo not given)	1%	-22%	-12%	-17%	1%	2%
COc1ccc(C(c2nnnn2-c2ccc(OC)cc2)N2CCC(n3c(=O)[nH]c4ccccc43)CC2)cc1 (stereo not given)	18µM*	9.2µM*	0%	/	/	/
Fc1cccc(CCNCc2ccccn2)c1	-13%	-11%	-6%	1%	-2%	-8%
O=C(O)c1ccc(Cl)nc1	?	?	19µM*	0%	-2%	0%
O=c1[nH]c2ccccc2n1C1CCN(C(c2cccc3ccccc23)c2nnnn2-c2ccc3c(c2)OCCO3)CC1 (stereo not given)	4.6µM*	2.6µM*	-1%	/	/	/
Ic1cncc(OC[C@@H]2CCN2)c1	14%	-1%	/	-12%[0.501 µM]	13%	11%
Oc1ccccc1-c1ccccc1	0%	-10%	/	-29%	0%	4%
O=C(Nc1ccccc1-c1ccc(Cl)cc1)c1cccnc1Cl	?	?	/	6%	1%	15%
CN1CC[C@@]2(C)c3cc(O)ccc3N(C)[C@@H]12	5.8µM*	7.3µM*	5.3µM*	/	?	6%
COC(=O)C1=C(c2cc3ccccc3o2)C[C@@H]2CC[C@H]1N2C(=O)N1CCOCC1	3.7µM*	/	1%	/	-14%	/
CCS(=O)(=O)Nc1cccc(C(=C2CCCCC2)c2cnc[nH]2)c1	?	21µM*	1%	-6%	0%	11%[56.1 µM]
CCc1cc(-c2cnnn2Cc2ccc3ccccc3c2)ccc1-c1cn(CC(C)C)nn1	26µM*	21µM*	-2%	/	/	/
Cc1ccc(CNC(=O)CCCn2c(=O)c3sccc3n(CC(=O)Nc3c(C)cccc3C)c2=O)cc1	-2%	-16%	/	-1%	-10%	-7%
COc1ccc(NC(=O)N2CCC3(CC2)OCCO3)cc1	?	-1%	27µM*	1%	-22%	1%
COC(=O)C1=C(c2ccc3ccccc3c2)C[C@@H]2CC[C@H]1N2C(=O)NCC1CC1	12µM*	9.2µM*	2%	?	-25%	1%
SMILES	TDP1 cell CPT	TDP1 cell noCPT	PLK1 PBD inh	GCN5L2 inh	VDR inhibitor	TDP1 inh
O=[N+]([O-])/N=C1\NCCN1Cc1ccc(Cl)nc1	8.4µM*!	6.7µM*	/	/	/	/
C=C1C(=O)O[C@H]2C[C@@H](C)[C@@H]3C=CC(=O)[C@@]3(C)C[C@H]12	1µM*	0.65µM*	-17%	2%	-20%	1%
CN(C)/C=C1/C(=O)NC(=O)N(CCNc2ncc(C(F)(F)F)cc2Cl)C1=O	-6%	-24%	?	4%	-4%	3%
CC[C@H](C)/C=C(C)/C=C/C1=CC2=C(Cl)C(=O)[C@@](C)(OC(C)=O)C(=O)C2=CO1	?	?	1.1µM*	/	40µM*	/
CC(C)CCOP(=O)(c1ccc(N(C)C)cc1)C(O)c1ccc(C(C)C)cc1 (stereo not given)	?	21µM*	0%	-15%	-1%	/
Cc1nn(-c2ccccc2)c2c1C(c1ccc(F)cc1F)C(C#N)=C(N)O2 (stereo not given)	?	-24%	21µM*	1%	?	-2%
COc1ccc2c(c1)c(CCN1CCOCC1)c(C)n2C(=O)c1cccc(Cl)c1Cl	/	/	/	?	-16%	23%
CC(OC(=O)COc1ccc(Nc2ccccc2)cc1)C(=O)N(C)c1ccccc1 (stereo not given)	?	?	-19%	-6%	-8%	/
CC1(C)COC(Nc2ccc(Cl)cc2)=N1	-16%	-21%	3%	2%	19%	5%
CC(C)CN1CCN(Cc2ccc(F)cc2Cl)CC1CCO (stereo not given)	-10%	14%	-14%	-7%	-4%	/
CCc1ccc(N2C(=O)NC(=O)/C(=C/c3ccsc3)C2=O)cc1	/	/	/	-3%	/	0%
COc1ccc([C@H]2CC(=O)C=C(c3ccc4c5c(cccc35)CC4)C2)cc1	?	?	-3%	-8%	9%	0%
Cc1ccc2c(c1)C1CN(C)CCC1N2C(=O)COc1ccc(N(C)C(=O)C(C)(C)C)cc1 (stereo not given)	?	18µM*	-7%	-1%	-2%	2%
Cc1ccc(NC(=O)c2cc(-c3cc(Cl)ccc3C)n[nH]2)cc1NS(C)(=O)=O	23µM*	?	3%	/	/	/
COc1ccc(NC(=O)c2ccco2)cc1NC(=O)COc1cc(C)cc(C)c1	8.2µM*	5.8µM*	/	-2%	-2%	-1%
